Test results as given in PubChem BioAssay AID1159580 (chemical genetic matrix, 2015).
Several values for one entry are separate records, joined by “and”; a condition that tells them apart may be missing. Equal values may be shown once. Hit rate of the full screen: of about 5,500 compounds, about 2,000 (36%) were called active. Another 18% or so got no clear call; they are omitted. Cut-off read from the data, not from the text of the source: active = normalized growth mostly below about 0.91 (no sharp cut-off); inconclusive = no clear call, values can overlap the other calls; inactive = mostly above about 0.92. The list shows a part of the results.

Experiment: chemical genetic growth profiling, strain panel (AID 1159580);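 note: tested at 20 µM; growth read once vehicle control cultures reached saturation at 30 °C; 1 = growth at the plate median or of vehicle wells; lower values mean less growth of the strain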
Settings: S. cerevisiae deletion strains, growth OD

Measured: normalized growth

NC1CONC1=O (centres undefined)
inactive: locus YAL040C, strain CLN3, hits give low values 1.01 and 0.999 | locus YCL061C, strain MRC1 (second series), hits give low values 1 | locus YDR150W, strain NUM1, hits give low values 1.01 | locus YDR363W, strain ESC2, hits give low values 1.01 | locus YER002W, strain NOP16, hits give low values 1.01 and 0.983 | locus YGR229C, strain SMI1, hits give low values 1.01 | locus YMR307W, strain GAS1, hits give low values 1.01 | locus YNL128W, strain TEP1, hits give low values 1.03 | locus YNL153C, strain GIM3, hits give low values 1.01 and 0.981 | locus YNL175C, strain NOP13, hits give low values 1.02 | locus YNL197C, strain WHI3, hits give low values 1.02 and 1 | locus YNL224C, strain SQS1, hits give low values 0.993 and 0.985 | locus YOR083W, strain WHI5 (second series), hits give low values 1.01 | locus YPL241C, strain CIN2, hits give low values 1
